Source: PubChem BioAssay AID1851 (National Center for Advancing Translational Sciences (NCATS), 2009)
Several values for one entry are separate records, joined by “and”; a condition that tells them apart may be missing. Identical values can stand only once. About 5,800 (36%) of roughly 16,000 compounds were called active. Another 23% or so got no clear call; they are omitted. Calls follow the shape of the dose curve; as a rule, active = well fitted curve in the direction sought with a large enough effect; inconclusive = small, poorly fitted or top-dose-only effect, or effect the other way; inactive = no such curve, though single readings can be large or run the other way. Some of the results follow. More than one record can exist for a structure, and the calls need not agree.

These compounds were tested against Cytochrome P450 2C19 (Homo sapiens) (UniProt P33261) (assay: Cytochrome panel assay with activity outcomes). Conditions: recombinant CYP, pro-luciferin dealkylation, luminescence, p450-cyp2c19; series mostly up to 57.1 µM; activity, negative = inhibition: at the top concentration.
% is scaled to controls: 0 for no effect and ±100 for the full control effect.

Sequence of Cytochrome P450 2C19 (Homo sapiens) (P33261 whole entry, looked up): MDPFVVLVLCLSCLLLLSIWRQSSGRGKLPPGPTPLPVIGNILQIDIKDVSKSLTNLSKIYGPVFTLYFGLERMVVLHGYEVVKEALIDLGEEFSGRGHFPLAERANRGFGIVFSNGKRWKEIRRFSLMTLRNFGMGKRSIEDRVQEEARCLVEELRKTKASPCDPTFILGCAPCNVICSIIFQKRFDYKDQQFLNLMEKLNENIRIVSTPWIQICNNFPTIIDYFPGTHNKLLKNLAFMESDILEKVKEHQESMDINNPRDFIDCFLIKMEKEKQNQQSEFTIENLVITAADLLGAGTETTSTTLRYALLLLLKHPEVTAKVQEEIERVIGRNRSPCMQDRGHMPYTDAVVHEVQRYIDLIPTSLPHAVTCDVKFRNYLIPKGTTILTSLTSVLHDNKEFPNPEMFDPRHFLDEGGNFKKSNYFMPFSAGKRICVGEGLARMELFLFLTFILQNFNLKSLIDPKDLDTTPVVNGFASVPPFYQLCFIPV

Row | SMILES | activity, negative = inhibition | AC50
1 | CS(=O)(=O)Nc1ccc(Cc2noc(-c3ccc4[nH]cc(CCN)c4c3)n2)cc1 |  | 15.8 µM (active)
2 | CC[N+](CC)(CCCNC1=CC(=O)C(NCCC[N+](CC)(CC)Cc2ccccc2)=CC1=O)Cc1ccccc1 | -21.1% (inactive) | 
3 | CCCCn1c(N)c(C(=O)NCc2cccs2)c2nc3ccccc3nc21 |  | 3.98 µM (active)
4 | O=[As](O)(O)c1ccc(N=Nc2ccc(O)cc2)cc1 | -12.7% [at 11.4 µM] (inactive) | 
5 | CC(=O)NBr | -7.32% (inactive) | 
6 | Oc1cccc2cccnc12 | 31.2% [at 11.4 µM] (inactive) | 
7 | COc1ccc2cc1Oc1ccc(cc1)C[C@H]1c3cc(c(OC)cc3CCN1C)Oc1c(OC)c(OC)cc3c1[C@@H](C2)N(C)CC3 | -36.6% [at 11.4 µM] (inactive) | 
8 | CN1[C@@H](C[C@@H](O)c2ccccc2)CCC[C@@H]1C[C@H](O)c1ccccc1 | 35.4% [at 25.6 µM] (inactive) | 
9 | C[C@H]1CC[C@@]2(NC1)O[C@@H]1C[C@@H]3[C@@H]4CC=C5C[C@@H](O)CC[C@]5(C)[C@@H]4CC[C@]3(C)[C@H]1[C@@H]2C | 15.9% [at 11.4 µM] (inactive) | 
10 | O=C(O)c1ccccc1-c1c2cc(Br)c(=O)cc-2oc2[c]([Hg])c(O)c(Br)cc12 |  | 3.16 µM (active)
11 | c1ccc(N2CCC3(CCNCC3)CC2)cc1 | -25.2% (inactive) | 
12 | C[C@@H]1O[C@@H](O[C@H]2C[C@@H](O)[C@]3(CO)[C@@H]4[C@@H](O)C[C@]5(C)[C@H](C6=CC(=O)OC6)CC[C@@]5(O)[C@H]4CC[C@@]3(O)C2)[C@H](O)[C@H](O)[C@@H]1O | -5.19% (inactive) | 
13 | C[C@](N)(CCP(=O)(O)O)C(=O)O | -26.4% (inactive) | 
14 | Cn1cc(C(=O)C(=O)N[C@H]2CN3CCC2CC3)c2ccccc21 | -31.1% (inactive) | 
15 | COc1ccc2c3c1O[C@@H]1C(=O)CC[C@@]4(O)[C@@H](C2)N(CC2CC2)CC[C@]314 | -21.4% (inactive) | 
16 | S=P(C1CCCCC1)(C1CCCCC1)[C@H](c1cccnc1)N1CCCC1 |  | 1.26 µM (active)
17 | O=C(C[n+]1ccc2ccccc2c1)c1ccc2ccc3ccccc3c2c1 | 1.57% [at 11.4 µM] (inactive) | 
18 | CCCc1cc2c(n1Cc1cccc(Cl)c1)C(C)C1CN(C(=O)c3ccccc3)C(C)(C(=O)OC)C21 (configuration not stated) |  | 15.8 µM (active)
19 | C[C@@H](Cc1ccc(OCC(=O)O)cc1)NC[C@H](O)c1cccc(Cl)c1 |  | inactive and 5.01 µM (active)
20 | NNC(=O)c1ccc(O)cc1 | 28.3% (inactive) | 
21 | CP(=O)(O)C1=CCNCC1 | -20.7% (inactive) | 

Row | SMILES | activity, negative = inhibition | AC50
22 | CCCN(C/C=C\I)[C@@H]1CCc2ccc(O)cc2C1 |  | 1 µM (active)
23 | CN1C[C@H](C(=O)N[C@@]2(C)O[C@@]3(O)[C@H]4CCCN4C(=O)[C@@H](Cc4ccccc4)N3C2=O)C=C2c3cccc4[nH]cc(c34)C[C@@H]21 | 13.1% [at 11.4 µM] (inactive) | 
24 | O=C(Oc1ccccc1)N1CCC2(CCCN(Cc3nccs3)C2)CC1 | 22.6% (inactive) | 
25 | CC(C)(O)/C=C\C(=O)[C@](C)(O)[C@H]1[C@H](O)C[C@]2(C)[C@@H]3CC=C4[C@@H](C=C(O)C(=O)C4(C)C)[C@]3(C)C(=O)C[C@@]12C | -7.19% [at 11.4 µM] (inactive) | 
26 | COc1ccccc1CN1CCCC2(CCN(C(=O)Oc3ccccc3)CC2)C1 | -8.9% (inactive) | 
27 | CC(O)(CS(=O)(=O)c1ccccc1)C(=O)Nc1cccc(C(F)(F)F)c1 (configuration not stated) |  | 2.24 µM (active)
28 | O=C(c1ccco1)N1CCC[C@@]2(CCN(Cc3ccncc3)C2)C1 |  | 2.51 µM (active)
29 | COCCn1c(SCc2nc3sc(C(=O)OC)c(C)c3c(=O)[nH]2)nc2ccccc21 |  | 0.708 µM (active)
30 | N#Cc1ccc(CN2CC[C@@]3(CCCN(C(=O)Oc4ccccc4)C3)C2)cc1 | -34.6% (inactive) | 
31 | CC(C)CCC1(CCN)C(=O)NC(=O)NC1=O | 5.97% [at 11.4 µM] (inactive) | 
32 | O=S(=O)(NCCO)c1cc[c]([Sb](=[O])([OH])[OH])cc1 | 14.4% [at 11.4 µM] (inactive) | 
33 | CCN=C=NCCCN(C)C | 27.1% [at 11.4 µM] (inactive) | 
34 | C=CCN1CC[C@@]23c4c5ccc(O)c4O[C@H]2/C(=N\N=C2/CC[C@@]4(O)[C@H]6Cc7ccc(O)c8c7[C@@]4(CCN6CC=C)[C@@H]2O8)CC[C@]3(O)[C@@H]1C5 |  | inactive
35 | Clc1ccccc1-c1cncnc1NCCc1cnc[nH]1 |  | 0.0126 µM (active)
36 | COc1ccccc1CN1CC[C@@]2(CCCN(C(=O)Oc3ccccc3)C2)C1 | -33.4% (inactive) | 
37 | COc1cc2c(cc1OC)[C@@]13CCN4C=C5CCO[C@H]6CC(=O)N2[C@@H]1[C@@H]6[C@H]5C[C@H]43 | 32% [at 11.4 µM] (inactive) | 
38 | O=C(CCCN1CCC(n2c(=O)[nH]c3ccccc32)CC1)c1ccc(F)cc1 | 13.1% [at 25.6 µM] (inactive) | 
39 | O=C(Nc1ccccc1)N1CC[C@@]2(CCCN(C(=O)Oc3ccccc3)C2)C1 | -42.9% (inactive) | 
40 | CN1[C@@H](CC(=O)c2ccccc2)CCC[C@@H]1C[C@@H](O)c1ccccc1 | 1.66% [at 25.6 µM] (inactive) | 
41 | O=C(Oc1ccccc1)N1CCC2(CCN(Cc3ccncc3)CC2)CC1 | -28.1% (inactive) | 
42 | O=c1cc(-c2ccc(O)cc2)oc2cc(O)cc(O)c12 | -28.2% (inactive) | 

Row | SMILES | activity, negative = inhibition | AC50
43 | c1ccc(N2CC[C@@]3(CCCNC3)C2)nc1 | 10.5% (inactive) | 
44 | Clc1cnc(Oc2ccc(Oc3ncc(Cl)cc3Cl)cc2)c(Cl)c1 | -18.5% (inactive) | 
45 | C=CCN1C(=O)NC(=O)/C(=C/c2cccn2C)C1=O |  | inactive
46 | CCC[C@@](C)(COC(N)=O)COC(=O)NC(C)C | -25% [at 25.6 µM] (inactive) | 
47 | CN1CC[C@@]2(CCCN(C(=O)c3ccco3)C2)C1 | 7.21% (inactive) | 
48 | CC(C)NP(=O)(NC(C)C)OP(=O)(NC(C)C)NC(C)C | -22.2% (inactive) | 
49 | Cc1nc(-c2ccc(-c3ccc(C(=O)N4CCc5cc6c(cc54)C4(CCN(C)CC4)CO6)cc3)c(C)c2)no1 |  | inactive and 3.98 µM (active)
50 | Cc1nc2ccccc2c(=O)n1-n1cnnc1 | -6.22% (inactive) | 
51 | CC(C(=O)c1c[nH]c2ccccc12)N1CCSCC1 (configuration not stated) |  | 8.91 µM (active)
52 | COc1ccc(Cl)cc1NC(=O)NCCCl |  | 20 µM (active)
53 | COC(=O)N1CCN(C(=O)Cc2ccc(Cl)c(Cl)c2)[C@H](CN2CCCC2)C1 |  | inactive and 25.1 µM (active)
54 | N#C/C(=C\c1ccc(O)c(O)c1)C(=O)NCCCNC(=O)/C(C#N)=C/c1ccc(O)c(O)c1 | -18.8% (inactive) | 
55 | CN1[C@@H]2CC[C@H]1CC(O[C@@H](c1ccccc1)c1ccccc1N)C2 (some centres not stated) | 19.3% (inactive) | 
56 | Cc1ccc(N(C)C(=O)Oc2cccc3ccc(C)nc23)cc1 |  | 7.94 µM (active)
57 | O=C1C=C2C=C[C@H]3C[C@@]2(O1)[C@H]1CCCCN31 | -17.9% [at 25.6 µM] (inactive) | 
58 | c1cc(CN2CC3(CCNCC3)C2)ccn1 | -40.1% (inactive) | 
59 | C[C@@H](C(=O)OC1C[C@H]2CC[C@@H](C1)N2C)c1ccc(Br)cc1 (some centres not stated) | -8.86% (inactive) | 
60 | Cc1cc(NC(=O)CCC(=O)N2CCC3(CC2)OCCO3)no1 | 17.5% (inactive) | 
61 | C[C@@]12C=CC(=O)C=C1CC[C@@H]1C2=CC[C@]2(C)[C@@H]1CC[C@H]2C(=O)CN1CCN(c2cc(N3CCCC3)nc(N3CCCC3)n2)CC1 |  | inactive
62 | c1ccc(N2CC3(CCNCC3)C2)cc1 | -41.3% (inactive) | 
